Source: PubChem (National Center for Advancing Translational Sciences (NCATS))
Only some compounds are listed: those with a hit (about 6% of all), similar ones and a draw of the others.
D1 antagonist: antagonists of human D1 dopamine receptor; P21728; HEK293 TREx D1 cells, calcium flux, dopamine EC80; hits give low values; activity change, negative = inhibition, % at 10 µM; hit rate 3.2% among 360,000; in the data active = activity change below about -30%; note: % is set by controls: 0 for no effect and ±100 for the full control effect
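Tetracycline-induced HEK293 Trex D1 cells, force-coupled to calcium, dye-loaded; compounds added and read 180 s, then EC80 dopamine added and calcium flux tracked kinetically another 180 s.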
D1 potentiator: human D1 dopamine receptor positive modulation; potentiation, % at 10 µM; HEK293 TREx D1 cells, calcium flux, dopamine EC20 potentiation; AID 504651; hit rate 0.036% among 360,000; in the data active = potentiation above about 30%; note: 0% is about no effect
D1 ag: human D1 receptor agonism. P21728. activation, % at 2 µM. hit rate 1% among 360,000. HEK293 T-REx D1 cells, calcium flux, agonist mode. AID 504660; in the data active = activation above about 30%; note: 0% is about no effect
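Tetracycline-induced HEK293 TREx D1 cells, force-coupled to calcium signalling, were dye-loaded with a no-wash calcium kit. Compound was pin-added after a 10 s baseline. Fluorescence was read kinetically at 1 cycle/s for 180 s, with calcium rises flagged as agonism.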
DRD3 antagonist: blocks the human D3 dopamine receptor. hit rate 2.5% among 360,000. AID 652054. P35462. D3R cells, DiscoveRx beta-arrestin luminescence, antagonist mode; hits give low values. max response, negative = inhibition, %; in the data active = max response below about -50%; inconclusive = no clear call, values can overlap the other calls; note: % is set by controls: 0 for no effect and ±100 for the full control effect
Target sequence (P35462 whole entry, looked up): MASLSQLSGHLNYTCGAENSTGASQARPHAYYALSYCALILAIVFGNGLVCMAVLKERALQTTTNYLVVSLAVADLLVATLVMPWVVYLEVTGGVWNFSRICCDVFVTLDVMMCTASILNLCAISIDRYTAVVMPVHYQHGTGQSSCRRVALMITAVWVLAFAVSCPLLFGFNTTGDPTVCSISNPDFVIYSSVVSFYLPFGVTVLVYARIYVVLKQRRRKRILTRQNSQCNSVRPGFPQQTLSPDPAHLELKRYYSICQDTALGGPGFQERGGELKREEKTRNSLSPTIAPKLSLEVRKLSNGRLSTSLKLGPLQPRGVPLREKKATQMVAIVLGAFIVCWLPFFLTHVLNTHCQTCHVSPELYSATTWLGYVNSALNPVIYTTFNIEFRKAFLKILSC
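Cells expressing the human receptor were seeded at 1500 cells/well, incubated overnight at 37 degrees C in 5% CO2, then exposed to library compounds with dopamine controls for 90 minutes at 37 degrees C before luminescent detection.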
D3 ag: activates the human D3 dopamine receptor | P35462 | D3R DiscoveRx beta-arrestin cells, luminescence, 90 min | max activation, % | hit rate 0.58% among 410,000 | AID 652048; in the data active = max activation above about 30%; note: 0% is about no effect
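Agonist mode: compounds and dopamine controls were applied to plated cells for 90 min at 37 degrees C after an overnight attachment at 1500 cells/well. Luminescent read-out followed 30 - 60 minutes at room temperature with DiscoveRx detection reagent.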
* = called active by the depositor; u = inconclusive; x = no result shown; ! = not active in a repeat.

SMILES | D1 antagonist | D1 potentiator | D1 ag | DRD3 antagonist | D3 ag
CCCCC(OC(=O)CNC(=O)c1ccccc1)C(=O)Nc1cc(C(F)(F)F)ccc1Cl (configuration not stated) | 6 | -6 | 9 | x | x
CCc1cccc(CC)c1NC(=O)CCS(=O)(=O)c1ccc(Br)s1 | -3 | 0 | 6 | x | 0
O=C(O)CCC(=O)N1CCN(c2nc(-c3ccccc3Cl)c3cc(Br)ccc3n2)CC1 | -5 | 2 | 66* | u | 1
Cc1ccccc1N1CCN(Cc2ccc([N+](=O)[O-])o2)CC1 | -3 | -5 | -1 | -3 | -21
Cc1ccc(C)c(S(=O)(=O)N2CCN(C(=O)c3ccc(OCc4c(C)noc4C)cc3)CC2)c1 | -31* | -1 | 10 | -22 | 4
CC(CCc1ccc(O)cc1)N(C)CCc1ccccc1 (configuration not stated) | -52* | -8 | 5 | u | -22
Cc1oc(-c2ccc(Cl)cc2)nc1CN1CCCC(C(=O)NCc2ccco2)C1 (configuration not stated) | -7 | -9 | 5 | -73* | -3
N#CN=C(N)c1ccccc1 | -56*! | 3 | 1 | 14 | 7
Cc1cc(Cl)c2oc(C(=O)N(C)Cc3nccn3C)c(C)c2c1 | -30 | -1 | 2 | -67* | -24
CCc1ccccc1NC(=O)COc1cccc(-n2cnnn2)c1 | -20 | x | 44* | -1 | -15
Cc1cccc(CSc2cn(CC(=O)N3CCOCC3)c3ccccc23)c1 | -33*! | 1 | 2 | -12 | 3
Cc1ccccc1C(=O)N1CCN(c2ccccn2)CC1 | 7 | 0 | 3 | 15 | 0
O=C(COC(=O)C1CC2C=CC1C2)Nc1cccc(S(=O)(=O)N2CCCCC2)c1 (configuration not stated) | -13 | -5 | 8 | 7 | 31*
CCCOc1ccccc1-c1nc(SCC(=O)c2ccccc2)n[nH]1 | -1 | -1 | 8 | x | -16
Cc1cc(C)cc(C(=O)OCC(=O)N2CCCC2)c1 | 3 | 4 | -1 | 1 | 9
COC(=O)c1ccc(NC(=O)CC2Nc3cc(C)c(C)cc3NC2=O)cc1 (configuration not stated) | -15 | -2 | 13 | x | -1
Cc1cc(Cl)ccc1N=c1ssnc1Cl | -17 | 0 | 30* | u | 3
CCOC(=O)N1CCC(NC(=O)c2ccc3c(c2)N(Cc2ccccc2)C(=O)c2ccccc2S3=O)CC1 (configuration not stated) | 6 | -3 | 4 | x | 47*
COc1ccc(CNC(=O)C2CCC(=O)N(CCCN3CCCC3=O)C2)c(OC)c1 (configuration not stated) | 4 | -4 | 2 | 19 | 33*
COc1ccc(N2Cc3cccc(C(=O)Nc4ccc(C)c(C)c4)c3C2=O)cc1 | 6 | 0 | 1 | x | 3
CCN(Cc1ccccc1)S(=O)(=O)c1ccc(C(=O)N(CCCN(C)C)c2nc3c(F)cccc3s2)cc1 | 10 | 3 | 5 | -7 | -2
COc1ccc(N2CCN(C(=O)Cn3cnc4sc(C)c(S(=O)(=O)N5CCCCC5)c4c3=O)CC2)cc1 | -6 | 0 | 2 | x | 4
CCOc1ccc(C(=O)NCCc2sc(-c3ccc(OC)c(OC)c3)nc2C)cc1 | -6 | -4 | 1 | x | 16
O=C(O)c1cccc(S(=O)(=O)N2CCC(n3nnc4cc(C(F)(F)F)ccc43)CC2)c1 | 7 | -4 | 1 | -76* | -14
COc1ccc(NC(=O)CN(C)C(=O)CCCc2nc3ccccc3c(=O)[nH]2)cc1 | 12 | -9 | 2 | 7 | 1
SMILES | D1 antagonist | D1 potentiator | D1 ag | DRD3 antagonist | D3 ag
Cc1nc(-c2ccc(OCC(C)C)c(C#N)c2)sc1C(=O)O | x | x | x | x | -3
CCOc1cccc2c1OC1(C)CC2NC(=O)N1c1cccc(F)c1 (configuration not stated) | 5 | -7 | 1 | -51* | 5
Cc1cc(C)nc(SC2=CS(=O)(=O)c3ccccc32)n1 | -2 | -5 | 1 | 17 | 2
O=[S+]([O-])(/C=C/c1nc(Nc2cc(F)cc(F)c2)c2ncn(CC(F)F)c2n1)c1ccccc1 | 4 | 3 | 0 | x | x
COc1ccc(CCNC(=S)Nc2ccc(OC)cc2)cc1 | -15 | -8 | 1 | 4 | 2
Cc1c(C(=O)N2CC(C)OC(C)C2)oc2ccccc12 (configuration not stated) | -9 | 2 | 2 | -72* | -1
COc1cccc(/C(O)=C2\C(=O)C(=O)N(c3ccccn3)C2c2ccccc2OC)c1 (configuration not stated) | 6 | -2 | 4 | -51* | -1
COc1ccc(CCCNC(=O)C2(C)Cc3c(-c4ccc(NC(C)=O)cc4)ccnc3O2)cc1 (configuration not stated) | x | x | x | -62* | -19
COc1ccc(CC2(CO)CCN(Cc3cnn(-c4ccccc4)c3)CC2)cc1 | 13 | 1 | 2 | u | -19
COC(=O)CN1C(=S)N(c2ccc(F)cc2)C(=O)C1CC(=O)Nc1ccc(F)cc1 (configuration not stated) | -51* | -2 | 1 | u | -7
CCCCC(=O)Nc1ccnc(-c2cccnc2)n1 | -86* | -2 | 220* | 27 | 0
COc1ccc(C2=CC(=O)N(Nc3ccccc3)C2=O)cc1 | 19 | -5 | 5 | -62* | -13
CCOc1ccc(N2C(=O)CN(C)C2=S)cc1 | 1 | -2 | 1 | 11 | -1
Cc1ccccc1NC(=O)CN1C(=O)COc2ccc(Cl)cc21 | -92* | -9 | 4 | -1 | -5
CN1CCc2c(c3c(n2C)CCN(C)C3c2ccc(F)cc2)C1c1ccc(F)cc1 (configuration not stated) | 8 | -2 | -1 | -3 | -3
COc1ccc(-c2noc(N3CCC(C(=O)Nc4ccc(OC)cc4OC)CC3)n2)cc1 | -31* | -14 | 9 | 0 | 6
COc1ccc(-c2cc(C(=O)OCc3ccccn3)c3ccccc3n2)cc1 | -34* | -7 | 13 | 37 | 8
CCCCC(=O)Nc1cccc(NC(=O)CC)c1 | 12 | -1 | 2 | 11 | 1
CCOc1ccc(NC(=O)C2CC(=O)NC(=Nc3ccc(Cl)c(Cl)c3)S2)cc1 (configuration not stated) | 1 | -1 | 0 | x | -9
CCCCN(C)c1nc2c(S(=O)(=O)c3ccc(CC)cc3)nnn2c2ccc(Cl)cc12 | 12 | -4 | 2 | x | 9
c1ccc(C(c2ccccc2)c2noc(CN3CCN(CC4CC4)CC3)n2)cc1 | -13 | -2 | 1 | -63* | -21
O=C(CCC1N=C2c3ccccc3N=C(SCc3ccc(F)cc3)N2C1=O)NCCc1ccccc1 (configuration not stated) | 4 | 1 | 4 | x | -5
COc1ccc(C(=O)Nc2nc(-c3nnn(-c4ccc(C(C)C)cc4)c3C)ns2)cc1 | 6 | 7 | 5 | x | -8
CC1CN(C(=O)C(C)N2CCN(c3cccc(Cl)c3)CC2)CC(C)O1 (configuration not stated) | 1 | -14 | 2 | 15 | -1
O=C(NN=C1CCCC1)c1[nH]c2ccc(Br)cc2c1-c1ccccc1 | 11 | 3 | 8 | u | -3
